According to the supplement of paper PMC13380429:
A number with no mark means an inactive call.

Each molecule was assayed on Vero E6 infected with SARS-CoV-2 (assay: inhibition of SARS-CoV-2 cytopathic effect; higher = more antiviral protection, active = above 15). Conditions: 1 nM; 48 h.

| SMILES | inhibition of SARS-CoV-2 cytopathic effect [%] |
| --- | --- |
| O=C(O)Cc1ccc(OCCNC[C@H](O)c2ccccc2)cc1 | 2.57 |
| C[N+]1(C)CCCC(OC(=O)C(O)(c2ccccc2)c2ccccc2)C1 (stereo not drawn) [mepenzolate] | -0.21 |
| O=P(O)(O)C(O)(Cc1cnc2ccccn12)P(=O)(O)O [minodronic-acid] | -2.81 |
| COc1ccc2cccc(N3CCN(CCNC(=O)c4ccc(F)cc4)CC3)c2c1 | -1.86 |
| CO/N=C(\C(=O)N[C@@H]1C(=O)N2C(C(=O)OCOC(=O)C(C)(C)C)=C(/C=C\c3scnc3C)CS[C@H]12)c1csc(N)n1 [cefditoren-pivoxil] | -0.67 |
| Cc1ccc(-c2csc3ncnc(SCCC(=O)O)c23)cc1 | -0.23 |
| Cn1c2c(c3ccccc31)CCNCC2 | 3.79 |
| CCOC(=O)c1ccc(C#Cc2ccc3c(c2)C(C)(C)CCS3)nc1 [tazarotene] | 0.41 |
| C[C@H](CCC(=O)O)[C@H]1CC[C@H]2[C@@H]3[C@@H](O)C[C@@H]4C[C@H](O)CC[C@]4(C)[C@H]3CC[C@]12C [ursodiol] | 0.455 |
| Nc1nc(OCC2CCCCC2)c2nc[nH]c2n1 | 1.06 |
| CNC1CC(c2ccc(Cl)c(Cl)c2)c2ccccc21 (stereo not drawn) [indatraline] | -0.39 |
| CCCN(CCC)CCc1cccc2c1CC(=O)N2 [ropinirole] | 0.18 |
| OC(CCN1CCCCC1)(c1ccccc1)C1CC2C=CC1C2 (stereo not drawn) [biperiden] | 0.1 |
